# Source: paper PMC7862700, “An all-to-all approach to the identification of sequence-specific readers for epigenetic DNA modifications on cytosine”
# Legend:
# Assay in all cases: DAPPL (digital affinity profiling via proximity ligation, sequencing); 10 mM Tris-HCl pH 7.5, 50 mM NaCl, 1 mM DTT, 4% glycerol, room temperature, 30 min; GST-TFs on glutathione beads, 16-mer random dsDNA library, 0.1% formaldehyde crosslink after washing; high values mean tight binding
# FEV = biological target: T1, FEV (Homo sapiens, UniProt Q99581 1-238); details: protein: recombinant; tags: N-terminal GST; dsDNA, one strand shown
# T1 sequence: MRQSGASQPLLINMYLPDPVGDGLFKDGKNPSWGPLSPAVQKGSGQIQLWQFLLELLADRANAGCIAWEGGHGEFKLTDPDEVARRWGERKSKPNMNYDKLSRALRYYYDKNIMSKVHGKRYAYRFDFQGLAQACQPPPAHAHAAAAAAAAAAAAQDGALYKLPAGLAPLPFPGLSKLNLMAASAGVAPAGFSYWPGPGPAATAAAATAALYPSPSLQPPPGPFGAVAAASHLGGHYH
# Summary of the method: (§1)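 The binding signal reported is, for every hexamer, its read frequency for a factor over its read frequency for the tag-only sample. Reads came from pools of yeast-expressed, GST-fused human transcription factors on glutathione beads, barcoded with DNA and mixed with that sample, which were incubated with 200 nmole of a random double-stranded 16-mer DNA library in Tris/NaCl/DTT/glycerol buffer at room temperature for 30 min. After washing, the pools were crosslinked with 0.1% formaldehyde, proximity-ligated with BsaI/T4 ligase for 1 h at 37 °C, PCR-amplified and sequenced on an Illumina NextSeq500.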
# ETV5 = ETV5 (Homo sapiens, UniProt P41161 1-510); details: protein: recombinant; tags: N-terminal GST; dsDNA, one strand shown
# Summary of the method: as §1
# HSF1 = HSF1 (Homo sapiens, UniProt Q00613 1-529); details: protein: recombinant; tags: N-terminal GST; chain copies: 3; dsDNA, one strand shown
# Summary of the method: as §1
# SPIC = biological target: T2, SPIC (Homo sapiens, UniProt Q8N5J4 1-248); details: protein: recombinant; tags: N-terminal GST; dsDNA, one strand shown
# T2 sequence: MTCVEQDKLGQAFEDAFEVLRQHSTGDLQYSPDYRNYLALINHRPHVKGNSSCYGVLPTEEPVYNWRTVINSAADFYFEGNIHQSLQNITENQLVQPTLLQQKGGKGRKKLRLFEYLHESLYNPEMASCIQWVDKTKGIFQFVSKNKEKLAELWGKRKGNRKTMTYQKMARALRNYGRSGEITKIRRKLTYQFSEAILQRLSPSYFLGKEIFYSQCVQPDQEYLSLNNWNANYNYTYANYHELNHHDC
# Summary of the method: as §1
# ELF4 = ELF4 (Homo sapiens, UniProt Q99607 1-663); details: protein: recombinant; tags: N-terminal GST; dsDNA, one strand shown
# Summary of the method: as §1
# ELK4 = biological target: T3, ELK4 (Homo sapiens, UniProt P28324-2 1-405); details: protein: recombinant; tags: N-terminal GST; dsDNA, one strand shown
# T3 sequence: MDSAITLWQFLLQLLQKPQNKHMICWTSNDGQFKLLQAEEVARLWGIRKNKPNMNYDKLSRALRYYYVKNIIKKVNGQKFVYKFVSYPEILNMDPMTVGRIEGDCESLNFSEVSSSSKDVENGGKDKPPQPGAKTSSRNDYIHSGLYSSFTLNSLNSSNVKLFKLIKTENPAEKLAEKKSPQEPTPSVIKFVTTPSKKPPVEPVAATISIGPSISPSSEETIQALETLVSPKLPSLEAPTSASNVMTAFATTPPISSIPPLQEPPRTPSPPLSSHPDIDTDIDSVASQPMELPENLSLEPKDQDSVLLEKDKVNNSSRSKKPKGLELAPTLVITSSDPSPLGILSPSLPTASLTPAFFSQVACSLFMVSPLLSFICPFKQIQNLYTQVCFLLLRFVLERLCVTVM
# Summary of the method: as §1
# ETV2 = biological target: T4, ETV2 (Homo sapiens, UniProt O00321 1-342); details: protein: recombinant; tags: N-terminal GST; dsDNA, one strand shown
# T4 sequence: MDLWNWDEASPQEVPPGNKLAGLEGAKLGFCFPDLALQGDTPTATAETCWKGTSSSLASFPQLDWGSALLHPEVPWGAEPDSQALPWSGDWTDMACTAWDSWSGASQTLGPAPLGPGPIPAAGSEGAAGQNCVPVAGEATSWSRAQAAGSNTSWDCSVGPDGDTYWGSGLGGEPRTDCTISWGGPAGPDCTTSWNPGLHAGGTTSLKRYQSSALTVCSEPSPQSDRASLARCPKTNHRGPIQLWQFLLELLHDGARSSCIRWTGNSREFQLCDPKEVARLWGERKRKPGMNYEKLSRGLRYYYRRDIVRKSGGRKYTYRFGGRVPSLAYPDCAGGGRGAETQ
# Summary of the method: as §1
# ELF3 = biological target: T5, ELF3 (Homo sapiens, UniProt P78545 1-371); details: protein: recombinant; tags: N-terminal GST; dsDNA, one strand shown
# T5 sequence: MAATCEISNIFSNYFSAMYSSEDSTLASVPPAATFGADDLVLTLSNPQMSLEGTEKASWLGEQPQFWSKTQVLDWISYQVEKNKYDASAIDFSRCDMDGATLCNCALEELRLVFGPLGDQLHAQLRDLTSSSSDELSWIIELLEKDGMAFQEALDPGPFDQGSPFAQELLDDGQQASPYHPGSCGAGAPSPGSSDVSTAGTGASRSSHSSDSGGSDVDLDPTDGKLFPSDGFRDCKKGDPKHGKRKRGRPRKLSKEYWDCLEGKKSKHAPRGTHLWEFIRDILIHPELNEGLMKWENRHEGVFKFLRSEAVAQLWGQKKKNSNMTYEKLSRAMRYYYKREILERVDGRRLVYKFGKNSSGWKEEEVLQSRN
# Summary of the method: as §1
# CRX = CRX (Homo sapiens, UniProt O43186 1-299); details: protein: recombinant; tags: N-terminal GST; dsDNA, one strand shown
# Summary of the method: as §1
# ETV1 = ETV1 (Homo sapiens, UniProt P50549 1-477); details: protein: recombinant; tags: N-terminal GST; dsDNA, one strand shown
# Summary of the method: as §1
# ERF = biological target: T6, ERF (Homo sapiens, UniProt P50548 1-548); details: protein: recombinant; tags: N-terminal GST; dsDNA, one strand shown
# T6 sequence: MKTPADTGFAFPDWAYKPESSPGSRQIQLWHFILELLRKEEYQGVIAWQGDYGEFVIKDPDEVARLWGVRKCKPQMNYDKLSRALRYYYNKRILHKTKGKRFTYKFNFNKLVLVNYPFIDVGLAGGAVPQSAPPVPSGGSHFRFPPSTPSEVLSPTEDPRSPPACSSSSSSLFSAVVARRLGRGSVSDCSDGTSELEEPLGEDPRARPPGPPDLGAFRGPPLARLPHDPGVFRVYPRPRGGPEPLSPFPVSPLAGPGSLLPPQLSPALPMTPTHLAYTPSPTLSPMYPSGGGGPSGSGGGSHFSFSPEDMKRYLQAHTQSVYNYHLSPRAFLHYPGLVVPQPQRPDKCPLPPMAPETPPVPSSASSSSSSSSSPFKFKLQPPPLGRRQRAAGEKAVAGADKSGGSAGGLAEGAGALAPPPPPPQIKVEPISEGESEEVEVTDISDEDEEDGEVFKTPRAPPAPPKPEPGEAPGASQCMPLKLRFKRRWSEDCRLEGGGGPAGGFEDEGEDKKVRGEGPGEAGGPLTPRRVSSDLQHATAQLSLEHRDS
# Summary of the method: as §1
# ETV3L = biological target: T7, ETV3L (Homo sapiens, UniProt Q6ZN32 1-361); details: protein: recombinant; tags: N-terminal GST; dsDNA, one strand shown
# T7 sequence: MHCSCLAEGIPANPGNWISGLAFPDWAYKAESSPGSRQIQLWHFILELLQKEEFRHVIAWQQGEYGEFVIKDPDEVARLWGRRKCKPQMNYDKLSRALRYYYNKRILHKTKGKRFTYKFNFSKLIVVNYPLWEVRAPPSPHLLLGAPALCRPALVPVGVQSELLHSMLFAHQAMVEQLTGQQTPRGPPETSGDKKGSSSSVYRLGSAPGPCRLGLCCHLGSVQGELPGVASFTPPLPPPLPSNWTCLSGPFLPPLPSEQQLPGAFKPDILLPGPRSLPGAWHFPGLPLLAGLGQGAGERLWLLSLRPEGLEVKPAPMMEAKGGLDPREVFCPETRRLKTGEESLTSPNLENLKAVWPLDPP
# Summary of the method: as §1
# ETS2 = biological target: T8, ETS2 (Homo sapiens, UniProt P15036 1-469); details: protein: recombinant; tags: N-terminal GST; dsDNA, one strand shown
# T8 sequence: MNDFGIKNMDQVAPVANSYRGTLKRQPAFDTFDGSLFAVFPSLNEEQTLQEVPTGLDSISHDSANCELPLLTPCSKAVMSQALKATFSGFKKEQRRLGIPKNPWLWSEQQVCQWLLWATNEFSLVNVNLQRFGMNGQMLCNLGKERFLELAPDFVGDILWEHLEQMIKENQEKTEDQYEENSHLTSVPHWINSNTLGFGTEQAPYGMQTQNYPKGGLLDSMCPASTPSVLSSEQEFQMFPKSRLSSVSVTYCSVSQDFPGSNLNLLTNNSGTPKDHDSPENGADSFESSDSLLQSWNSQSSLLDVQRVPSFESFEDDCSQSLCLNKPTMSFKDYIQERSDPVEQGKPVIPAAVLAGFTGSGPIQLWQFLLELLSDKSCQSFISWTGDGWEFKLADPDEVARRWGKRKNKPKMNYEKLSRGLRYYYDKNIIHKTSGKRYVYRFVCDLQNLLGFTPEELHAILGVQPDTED
# Summary of the method: as §1
# SPDEF = biological target: T9, SPDEF (Homo sapiens, UniProt O95238 1-335); details: protein: recombinant; tags: N-terminal GST; dsDNA, one strand shown
# T9 sequence: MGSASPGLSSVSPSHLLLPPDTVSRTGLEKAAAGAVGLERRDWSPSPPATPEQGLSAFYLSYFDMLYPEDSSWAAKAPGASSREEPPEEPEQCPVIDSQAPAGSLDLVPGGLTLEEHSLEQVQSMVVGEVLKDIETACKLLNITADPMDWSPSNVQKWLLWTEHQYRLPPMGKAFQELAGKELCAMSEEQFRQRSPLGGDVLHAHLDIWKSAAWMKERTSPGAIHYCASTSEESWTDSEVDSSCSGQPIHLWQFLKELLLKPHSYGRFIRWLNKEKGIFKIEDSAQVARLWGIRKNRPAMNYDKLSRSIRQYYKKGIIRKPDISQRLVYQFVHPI
# Summary of the method: as §1
# ETV7 = biological target: T10, ETV7 (Homo sapiens, UniProt Q9Y603 1-341); details: protein: recombinant; tags: N-terminal GST; dsDNA, one strand shown
# T10 sequence: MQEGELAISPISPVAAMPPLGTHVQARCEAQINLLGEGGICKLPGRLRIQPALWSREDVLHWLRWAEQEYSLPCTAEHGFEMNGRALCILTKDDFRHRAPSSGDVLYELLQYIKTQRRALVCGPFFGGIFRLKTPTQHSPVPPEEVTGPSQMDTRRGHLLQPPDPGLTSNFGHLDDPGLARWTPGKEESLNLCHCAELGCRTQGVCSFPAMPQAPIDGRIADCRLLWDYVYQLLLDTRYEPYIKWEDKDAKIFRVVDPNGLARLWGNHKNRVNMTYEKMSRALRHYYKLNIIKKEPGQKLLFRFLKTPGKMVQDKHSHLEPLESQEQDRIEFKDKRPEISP
# Summary of the method: as §1
# ELF5 = biological target: T11, ELF5 (Homo sapiens, UniProt Q9UKW6-2 1-255); details: protein: recombinant; tags: N-terminal GST; dsDNA, one strand shown
# T11 sequence: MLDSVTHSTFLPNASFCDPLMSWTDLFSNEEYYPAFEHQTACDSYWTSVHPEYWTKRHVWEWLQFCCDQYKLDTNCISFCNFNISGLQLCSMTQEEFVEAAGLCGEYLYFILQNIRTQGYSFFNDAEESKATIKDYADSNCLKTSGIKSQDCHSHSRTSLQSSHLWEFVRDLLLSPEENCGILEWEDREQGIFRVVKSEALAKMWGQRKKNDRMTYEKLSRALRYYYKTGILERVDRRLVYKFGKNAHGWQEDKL
# Summary of the method: as §1
# ETV3 = biological target: T12, ETV3 (Homo sapiens, UniProt P41162-2 1-143); details: protein: recombinant; tags: N-terminal GST; dsDNA, one strand shown
# T12 sequence: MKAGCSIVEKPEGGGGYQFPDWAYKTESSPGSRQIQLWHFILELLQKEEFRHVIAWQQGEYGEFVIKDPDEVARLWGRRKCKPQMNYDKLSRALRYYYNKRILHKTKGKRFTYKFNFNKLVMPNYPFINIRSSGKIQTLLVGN
# Summary of the method: as §1
# ETV6 = ETV6 (Homo sapiens, UniProt P41212 1-452); details: protein: recombinant; tags: N-terminal GST; dsDNA, one strand shown
# Summary of the method: as §1
# Chain of CRX (O43186 whole entry): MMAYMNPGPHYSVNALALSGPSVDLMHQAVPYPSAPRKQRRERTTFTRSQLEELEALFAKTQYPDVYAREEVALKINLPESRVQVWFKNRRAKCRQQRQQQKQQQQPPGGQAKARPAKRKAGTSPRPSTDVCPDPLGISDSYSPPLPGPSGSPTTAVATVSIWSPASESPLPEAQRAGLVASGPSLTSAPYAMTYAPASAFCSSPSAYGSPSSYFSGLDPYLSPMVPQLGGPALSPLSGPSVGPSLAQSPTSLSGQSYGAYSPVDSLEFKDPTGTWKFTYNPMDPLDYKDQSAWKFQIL
# Chain of ETV1 (P50549 whole entry): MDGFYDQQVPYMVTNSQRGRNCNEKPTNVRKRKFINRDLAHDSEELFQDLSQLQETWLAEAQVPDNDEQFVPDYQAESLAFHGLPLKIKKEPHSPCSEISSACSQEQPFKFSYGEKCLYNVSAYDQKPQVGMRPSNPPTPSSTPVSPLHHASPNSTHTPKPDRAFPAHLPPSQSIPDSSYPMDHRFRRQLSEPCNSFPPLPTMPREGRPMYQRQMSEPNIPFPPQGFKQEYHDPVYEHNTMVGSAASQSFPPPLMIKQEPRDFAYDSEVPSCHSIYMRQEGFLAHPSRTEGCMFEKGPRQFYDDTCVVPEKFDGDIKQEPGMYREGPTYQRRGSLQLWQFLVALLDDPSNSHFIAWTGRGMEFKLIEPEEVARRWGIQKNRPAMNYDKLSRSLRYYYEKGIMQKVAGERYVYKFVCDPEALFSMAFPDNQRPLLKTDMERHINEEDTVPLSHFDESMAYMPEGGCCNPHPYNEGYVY
# Chain of HSF1 (Q00613 whole entry): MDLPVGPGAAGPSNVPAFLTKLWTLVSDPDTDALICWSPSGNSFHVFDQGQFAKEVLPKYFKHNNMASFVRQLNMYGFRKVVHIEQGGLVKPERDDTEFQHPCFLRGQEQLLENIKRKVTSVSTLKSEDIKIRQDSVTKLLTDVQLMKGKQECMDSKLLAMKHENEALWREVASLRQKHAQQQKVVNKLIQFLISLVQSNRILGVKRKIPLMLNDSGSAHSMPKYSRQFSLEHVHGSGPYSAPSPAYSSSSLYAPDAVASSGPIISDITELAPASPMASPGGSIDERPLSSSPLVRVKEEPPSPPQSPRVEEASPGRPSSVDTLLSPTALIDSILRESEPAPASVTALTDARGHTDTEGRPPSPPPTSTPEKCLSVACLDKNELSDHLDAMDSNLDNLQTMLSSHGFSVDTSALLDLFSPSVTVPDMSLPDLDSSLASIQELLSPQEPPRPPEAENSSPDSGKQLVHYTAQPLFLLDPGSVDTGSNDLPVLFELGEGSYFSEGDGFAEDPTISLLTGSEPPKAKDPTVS
# Chain of ETV5 (P41161 whole entry): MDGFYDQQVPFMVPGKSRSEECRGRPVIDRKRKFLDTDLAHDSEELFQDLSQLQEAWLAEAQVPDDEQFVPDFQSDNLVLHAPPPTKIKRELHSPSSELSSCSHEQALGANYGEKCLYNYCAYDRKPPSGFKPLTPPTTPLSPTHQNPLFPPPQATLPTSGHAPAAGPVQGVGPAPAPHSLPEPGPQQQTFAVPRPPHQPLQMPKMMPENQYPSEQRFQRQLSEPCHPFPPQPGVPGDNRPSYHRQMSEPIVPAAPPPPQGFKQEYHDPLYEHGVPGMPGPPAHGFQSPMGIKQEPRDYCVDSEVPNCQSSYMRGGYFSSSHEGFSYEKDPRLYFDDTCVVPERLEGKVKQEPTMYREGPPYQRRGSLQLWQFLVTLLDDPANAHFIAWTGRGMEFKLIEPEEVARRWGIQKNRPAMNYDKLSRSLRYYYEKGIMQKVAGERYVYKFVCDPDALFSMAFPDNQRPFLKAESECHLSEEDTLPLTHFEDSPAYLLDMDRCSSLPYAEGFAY
# Chain of ETV6 (P41212 whole entry): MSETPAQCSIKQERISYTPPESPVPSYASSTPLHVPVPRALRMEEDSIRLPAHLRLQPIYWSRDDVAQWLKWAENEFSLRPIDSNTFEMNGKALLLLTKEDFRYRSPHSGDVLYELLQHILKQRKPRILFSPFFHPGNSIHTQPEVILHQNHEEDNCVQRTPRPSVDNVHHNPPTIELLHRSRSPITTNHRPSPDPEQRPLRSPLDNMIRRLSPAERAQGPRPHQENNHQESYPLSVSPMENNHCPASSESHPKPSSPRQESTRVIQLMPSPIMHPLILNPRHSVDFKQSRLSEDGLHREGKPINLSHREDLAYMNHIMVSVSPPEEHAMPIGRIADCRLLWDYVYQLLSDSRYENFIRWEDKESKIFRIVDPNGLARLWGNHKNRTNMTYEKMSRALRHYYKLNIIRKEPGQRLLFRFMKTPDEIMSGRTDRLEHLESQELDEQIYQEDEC
# Chain of ELF4 (Q99607 whole entry): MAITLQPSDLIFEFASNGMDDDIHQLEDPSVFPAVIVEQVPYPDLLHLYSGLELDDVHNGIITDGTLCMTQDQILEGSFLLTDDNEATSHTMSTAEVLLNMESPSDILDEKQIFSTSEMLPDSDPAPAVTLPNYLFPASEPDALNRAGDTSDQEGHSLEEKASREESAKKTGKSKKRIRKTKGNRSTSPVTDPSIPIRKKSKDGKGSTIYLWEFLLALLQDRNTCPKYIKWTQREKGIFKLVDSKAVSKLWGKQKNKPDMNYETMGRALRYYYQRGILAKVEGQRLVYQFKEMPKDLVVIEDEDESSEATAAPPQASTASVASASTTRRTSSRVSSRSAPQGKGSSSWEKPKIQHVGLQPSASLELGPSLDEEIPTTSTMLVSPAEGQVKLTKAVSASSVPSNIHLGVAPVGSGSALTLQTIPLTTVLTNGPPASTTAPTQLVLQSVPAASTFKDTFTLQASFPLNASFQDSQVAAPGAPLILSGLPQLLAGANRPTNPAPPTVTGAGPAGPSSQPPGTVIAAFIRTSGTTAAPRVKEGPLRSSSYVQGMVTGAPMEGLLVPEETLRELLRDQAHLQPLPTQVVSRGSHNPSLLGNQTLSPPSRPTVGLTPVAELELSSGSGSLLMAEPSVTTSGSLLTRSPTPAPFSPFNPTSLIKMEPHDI
sequence,measurement,setting,value
ACTTCG,binding signal,FEV,"1.42 fold enrichment (6-mer frequency, TF over GST control)"
same,binding signal,ETV5,"1.39 fold enrichment (6-mer frequency, TF over GST control)"
same,binding signal,HSF1,"1.65 fold enrichment (6-mer frequency, TF over GST control)"
same,binding signal,SPIC,"1.55 fold enrichment (6-mer frequency, TF over GST control)"
same,binding signal,ELF4,"1.47 fold enrichment (6-mer frequency, TF over GST control)"
same,binding signal,ELK4,"1.25 fold enrichment (6-mer frequency, TF over GST control)"
same,binding signal,ETV2,"1.45 fold enrichment (6-mer frequency, TF over GST control)"
same,binding signal,ELF3,"1.23 fold enrichment (6-mer frequency, TF over GST control)"
same,binding signal,CRX,"1.3 fold enrichment (6-mer frequency, TF over GST control)"
same,binding signal,ETV1,"1.46 fold enrichment (6-mer frequency, TF over GST control)"
same,binding signal,ERF,"1.52 fold enrichment (6-mer frequency, TF over GST control)"
same,binding signal,ETV3L,"1.27 fold enrichment (6-mer frequency, TF over GST control)"
same,binding signal,ETS2,"1.36 fold enrichment (6-mer frequency, TF over GST control)"
same,binding signal,SPDEF,"1.3 fold enrichment (6-mer frequency, TF over GST control)"
same,binding signal,ETV7,"1.26 fold enrichment (6-mer frequency, TF over GST control)"
same,binding signal,ELF5,"1.32 fold enrichment (6-mer frequency, TF over GST control)"
same,binding signal,ETV3,"1.42 fold enrichment (6-mer frequency, TF over GST control)"
same,binding signal,ETV6,"1.36 fold enrichment (6-mer frequency, TF over GST control)"
